The values that follow come from PubChem BioAssay (NCI).

Among the test systems are NCI-H23 lung; NCI-H226 lung; NCI-H322M lung; HOP-62 NSCLC; NCI-H460 lung; HOP-92 NSCLC; NCI-H522 lung; A549/ATCC NSCLC; 786-0 renal; COLO 205 colon; DU-145 prostate; K-562 leukemia; MALME-3M melanoma; MDA-MB-231 breast; RXF 393 renal; SF-268 CNS; SF-295 CNS; SF-539 CNS; UACC-257 melanoma; M14 melanoma.
What all share (assay): NCI-60 one-dose screen, 48 h (100 = growth as untreated, 0 = no growth, -100 = all killed)
Common to all, as to details: 10 µM unless noted

The panel holds about 83,000 compounds, 20% with a hit somewhere; the sample as a whole holds those more often.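 Plates (96-well) were seeded with cells, treated with compound at one concentration, and incubated for 48 hours before percent growth was determined.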 A number with no mark means an inactive call. Calls of active or inactive are those of the source. The calls were made as follows: active = growth percent below 10; inactive = the rest.

As for `CCCCCCC(=O)Nc1ncc(Cc2ccc(C)cc2)s1`, the growth in the test with NCI-H23 lung is 59.3%; in the test on NCI-H226 lung, 64.1%; in the test with NCI-H322M lung it was 58.4%; in the test on HOP-62 NSCLC, 40.3%; in the test on NCI-H460 lung it was 23.4%; in the test on HOP-92 NSCLC, 60.4%. The growth in the test with NCI-H522 lung was 22.2%; in the test on A549/ATCC NSCLC, 47.5%; with 786-0 renal it was 46%; in the test with COLO 205 colon it was 16.5%; in the test on DU-145 prostate, 42.2%; in the test on K-562 leukemia it was 24.2%. The growth in the test on MALME-3M melanoma is 58.6%; in the test on MDA-MB-231 breast, 59.9%; in the test on RXF 393 renal, -7.29% (active); in the test with SF-268 CNS, 58.1%; in the test on SF-295 CNS it was 34.6%; with SF-539 CNS it was 20.6%. Moreover, the growth in the test on UACC-257 melanoma is 55.2%; in the test on M14 melanoma, 31.6%.

On to `N=c1c2c(=N)n3c(nc2nc2n1-c1ccccc1Sc1ccccc1-2)sc1cc(Cl)ccc13`, for which the growth in the test on NCI-H23 lung is 7.38% (active); in the test with NCI-H226 lung, 32.9%; in the test on NCI-H322M lung it was 47.1%; in the test on HOP-62 NSCLC it was 76.8%; in the test on NCI-H460 lung, 13.8%; in the test with HOP-92 NSCLC it was -14.1% (active). The growth with NCI-H522 lung is 4.09% (active); in the test on 786-0 renal, 30%; in the test on COLO 205 colon it was 44.8%; with DU-145 prostate, 32.4%; with K-562 leukemia it was 34.9%; in the test with MALME-3M melanoma, 12.7%. The growth in the test on MDA-MB-231 breast was 32.1%; in the test on RXF 393 renal it was 26.5%; with SF-268 CNS, 38.3%; in the test with SF-295 CNS, 12.8%; in the test on SF-539 CNS it was 55.4%; with UACC-257 melanoma, -5.42% (active). Besides, the growth in the test with M14 melanoma was 28.8%.

As for `COc1ccc(-c2oc(=O)ccc2-c2cc(OC)c(OC)c(OC)c2)cc1O`, the growth with NCI-H23 lung was 49%; with NCI-H226 lung it was 64.1%; in the test on NCI-H322M lung it was 41.6%; in the test with HOP-62 NSCLC, -15.8% (active); in the test with NCI-H460 lung it was 4.04% (active); with HOP-92 NSCLC, 103%. The growth in the test with NCI-H522 lung was -0.118% (active); in the test on 786-0 renal, 20.5%; with COLO 205 colon it was 45.2%; in the test on DU-145 prostate, 6.81% (active); with K-562 leukemia, -9.26% (active); in the test with MALME-3M melanoma it was 37.8%. Besides, the growth was 38.6% in the test with MDA-MB-231 breast; -38.7% (active) with RXF 393 renal; 24.9% in the test on SF-268 CNS; -17.8% (active) with SF-295 CNS; -13.7% (active) with SF-539 CNS; 47.3% in the test on UACC-257 melanoma. For the same molecule, the growth in the test with M14 melanoma is -62.5% (active).

Take `COc1ccc(/C(C)=C(\c2ccc(Cl)cc2)c2ccc(OCCN3CCCC3)cc2)cc1`: the growth with NCI-H23 lung is 58.8%; with NCI-H226 lung, 85%; with NCI-H322M lung it was 49.6%; with HOP-62 NSCLC it was 59.2%; in the test on NCI-H460 lung, 2.86% (active); with HOP-92 NSCLC, 56.4%. Besides, the growth in the test on NCI-H522 lung was 69.9%; in the test with 786-0 renal, -31.6% (active); in the test on COLO 205 colon, -29.9% (active); in the test with DU-145 prostate it was 62.6%; with K-562 leukemia, -1.6% (active); with MALME-3M melanoma, 4.84% (active). The growth with MDA-MB-231 breast was 25.5%; in the test on RXF 393 renal, 32.6%; with SF-268 CNS, 51.8%; with SF-295 CNS, -7.32% (active); in the test with SF-539 CNS, 45.9%; in the test on UACC-257 melanoma it was -26.8% (active). Further, the growth in the test with M14 melanoma was -13.7% (active).

Consider `COC(=O)/C(CCC=C(C)C)=C1\[C@@H](OC(C)=O)C[C@@]2(C)[C@H]1CC(=O)[C@H]1[C@@]3(C)CCC(N4CCCC4)[C@@H](C)[C@@H]3CC[C@@]12C` (some centres undefined), for which the growth with NCI-H23 lung is 91.5%; with NCI-H226 lung, 113%; in the test with NCI-H322M lung it was 99.6%; in the test with HOP-62 NSCLC it was 102%; in the test on NCI-H460 lung, 101%; in the test with HOP-92 NSCLC it was 77.2%. The growth in the test with NCI-H522 lung was 102%; in the test on 786-0 renal, 93.1%; in the test with COLO 205 colon, 106%; in the test on DU-145 prostate, 101%; in the test with K-562 leukemia, 12.5%; in the test with MALME-3M melanoma, 100%. Moreover, the growth with MDA-MB-231 breast is 130%; with RXF 393 renal it was 98.3%; in the test with SF-268 CNS it was 97.6%; in the test with SF-295 CNS it was 98.3%; in the test with SF-539 CNS, 102%; in the test on UACC-257 melanoma, 110%. For the same molecule, the growth in the test on M14 melanoma is 93.1%.

Turning to `N/C(=N\c1nc2ccccc2s1)NC(=NC1CCCCC1)NC1CCCCC1`, the growth is 30.6% in the test with NCI-H23 lung; 77.1% in the test with NCI-H226 lung; 40.4% in the test with NCI-H322M lung; 67.7% in the test with HOP-62 NSCLC; -44.4% (active) in the test with NCI-H460 lung; -1.22% (active) in the test with HOP-92 NSCLC. In addition, the growth in the test on A549/ATCC NSCLC is 45.9%; in the test with 786-0 renal, 25.1%; in the test with COLO 205 colon, -44.9% (active); with DU-145 prostate, 14.3%; with K-562 leukemia, 3.16% (active); with MALME-3M melanoma, -70% (active). The growth in the test with MDA-MB-231 breast is 21.1%; with RXF 393 renal it was -46.9% (active); in the test with SF-268 CNS, 60%; in the test with SF-295 CNS it was -34.9% (active); in the test on SF-539 CNS, -44.7% (active); in the test with UACC-257 melanoma, -52.6% (active). In addition, in the test on M14 melanoma, the growth is -55.8% (active).

`COc1ccc2nc3ccccc3c(NCc3ccccc3)c2c1`: the growth is 21.5% in the test on NCI-H23 lung; 34.4% with NCI-H226 lung; 29.5% with NCI-H322M lung; 33.6% with HOP-62 NSCLC; 6.31% (active) in the test on NCI-H460 lung; -13.4% (active) in the test on HOP-92 NSCLC. Further, the growth was 18.2% in the test on A549/ATCC NSCLC; 22.3% in the test with 786-0 renal; -19.1% (active) with COLO 205 colon; 22.5% in the test with DU-145 prostate; 5.75% (active) in the test on K-562 leukemia; 22.5% in the test on MALME-3M melanoma. For the same molecule, the growth in the test on MDA-MB-231 breast was 27.8%; in the test on RXF 393 renal it was 5.86% (active); in the test with SF-268 CNS, 44.2%; in the test on SF-295 CNS it was 19.7%; in the test with SF-539 CNS, 11.8%; in the test on UACC-257 melanoma, 27.1%. For the same molecule, the growth in the test with M14 melanoma is 26%.
